Laboratory results published in PubChem BioAssay (Tox21).
Inconclusive results are not listed. A number with no mark means an inactive call. Calls follow the shape of the dose curve; as a rule, active = well fitted cell-killing curve with a large enough effect in the repeat runs; inconclusive = weak or mixed curves, or effect the other way; inactive = no such curve, though single readings can be large or run the other way.

Experiment: qHTS assay to identify small molecule antagonists of the retinoid-related orphan receptor gamma (ROR-gamma) signaling pathway - cell viability counter screen (AID 1159520); also: nearly all actives have a fitted effect of over 50% in size
Settings: Tet-on RORgamma CHO cells viability, ATP luminescence, 16 h; series mostly up to 92.4 µM; activity, negative = cytotoxicity: at the top concentration
From the text: U.S. Tox21 Program National Center for Advancing Translational Sciences [NCATS] NIH Chemical Genomics Center [NCGC] U.S. Environmental Protection Agency [EPA] National Institutes of Environmental Health Sciences [NIEHS] National Toxicology Program [NTP] U.S. Food and Drug Administration [FDA] Tox21 Assay Overview: Nuclear steroid hormone receptors are involved in many biological processes including inflammatory responses, cell proliferation, and apoptosis. Environmental factors or compounds disrupting these nuclear receptor pathways and gene expression may promote susceptibility to immunotoxicants and autoimmune diseases. One important group of these expression factors are the retinoid-related orphan receptors. To assess compounds that may interfere with the retinoid-related orphan receptor gamma (ROR-gamma) transcription factor, a cell-based luciferase assay was used. The CHO cell-based assay utilizes a TET-inducible ROR expression factor and ROR response element-LUC reporter gene. Reporter gene activity was induced using Doxycycline Hyclate and measured after 16 hr incubation. Tet-on ROR gamma CHO cells were used to screen against the Tox21 10K compound library for cytotoxicity by measuring the viability of the cells based on the quantitation of the ATP.
Tox21 Assay Protocol Summary: Tet-on ROR gamma CHO cells were dispensed at 1,000 cells in 4 uL of culture medium per well into white wall/solid bottom 1536-well plates using a Multidrop Combi (Thermo Scientific, Waltham, MA) dispenser. Following incubation at 37 C and 5% CO2 for 4 hr, 23 nL of compounds dissolved in DMSO, positive controls or DMSO only were transferred by a Pintool station (Kalypsys, San Diego, CA) and after 2 hr incubation at 37 C, one ul of 1 uM (final concentration) of Doxycycline Hyclate was added to all the wells by using a Flying Reagent Dispenser (FRD) (Aurora Discovery, San Diego, CA). After 16 hr incubation at 37 C and 5% CO2, 5 uL of CellTiter-Glo reagent (Promega Corporation, Madison, WI) was added to each assay plate using FRD. After 30 min incubation at room temperature, luminescence was quantified on a ViewLux plate reader (Perkin Elmer, Waltham, MA).
% is scaled to controls: 0 for no effect and ±100 for the full control effect.

| SMILES | activity, negative = cytotoxicity |
| --- | --- |
| COc1cc(NS(=O)(=O)c2ccc(N)cc2)ncn1 | 1.14% [at 42.5 µM] |
| O=C(OOC(=O)c1ccccc1)c1ccccc1 | 2.07% [at 42.5 µM] |
| CCOC(=O)CC | 0.222% |
| CCc1ccc(CC)cc1 | 0.936% |
| CC(C)C[P+](C)(CC(C)C)CC(C)C | 0.269% |
| Clc1ccc2c(c1)Nc1ccccc1S2 | -1.09% [at 42.5 µM] |
| CC(C)CC(O)Cc1ccccc1 (stereo not given) | 7.34% |
| C[C@]12C=CC(=O)C=C1[C@@H](F)C[C@@H]1[C@@H]2[C@@H](O)C[C@@]2(C)[C@H]1CC[C@]2(O)C(=O)CO | 4.95% [at 42.5 µM] |
| C=CCN1CCc2nc(N)sc2CC1 | 8.56% [at 42.5 µM] |
| CN(C)c1cc(NC(=O)CNC(C)(C)C)c(O)c2c1C[C@H]1C[C@H]3[C@H](N(C)C)C(=O)C(C(N)=O)=C(O)[C@@]3(O)C(=O)C1=C2O | -4.12% [at 42.5 µM] |
| C=CCOC(=O)CCCCCCCC | -1.19% |
| COc1cnc(NS(=O)(=O)c2ccc(N)cc2)nc1 | -0.556% [at 42.5 µM] |
| Cc1cc(C)c(N)c(Cl)c1 | -7.88% |
| COc1cc(S(N)(=O)=O)cc(C(=O)O)c1OC | 6.44% [at 42.5 µM] |
| COC(=O)c1ccccc1Cl | 2.2% |
| CCC(C)SSC(C)CC (stereo not given) | -0.559% |
| CCCCCCCC(=O)N(C)C | 8.18% |
| C=CCN(CC=C)CC=C | 8.28% |
| CCCCCCCCCCCCCCCCN(C)C | 7.06% [at 8.39 µM] |
| O=c1c(O)c(O)c1=O | -3.92% |

| SMILES | activity, negative = cytotoxicity |
| --- | --- |
| CCCCC(O)/C=C(C)/C=C/C=C/C(=O)N1CCCC1=O (stereo not given) | 3.54% [at 42.5 µM] |
| N#Cc1ccccc1C#N | -3.04% |
| O=C(O)CCCCCCCCCC(=O)O | 0.44% |
| C/C(=N\O)c1ccc(OCC(=O)N2CCCCC2)cc1 | 2.47% [at 42.5 µM] |
| COC(=O)/C=C(\C)CCC=C(C)C | -0.0508% |
| CCCC(=O)CC | 3.52% |
| CC(=O)Oc1ccc(C(C)=O)cc1 | 2.67% |
| CC(=O)c1c(C)cc(C(C)(C)C)cc1C | -18.9% |
| CCCCCCCCCCCCCCBr | -1.97% |
| C=C(C)C(=O)OCCOC1CC2CC1C1C=CCC21 (stereo not given) | -19.5% |
| CC(C)C(C)C | -1.68% |
| NC[C@H]1O[C@H](O[C@H]2[C@H](O)[C@@H](O[C@H]3O[C@H](CO)[C@@H](O)[C@H](N)[C@H]3O)[C@H](N)C[C@@H]2N)[C@H](N)[C@@H](O)[C@@H]1O | 0.5% [at 19 µM] |
| CCCCC(CC)COC(=O)CC#N (stereo not given) | 4.7% |
| CCCCC(CC)CCC(CC(C)C)OS(=O)(=O)O (stereo not given) | 2.7% |
| CCCCc1ccc(Cl)cc1 | -9.6% |
| CC(C)(C)C(=O)CC(=O)C(C)(C)C | 10.2% |
| COC(=O)N/N=C/c1c[n+]([O-])c2ccccc2[n+]1[O-] | 0.81% [at 42.5 µM] |
| NC(=O)CC[C@@H](N)C(=O)O | -1.96% [at 42.5 µM] |
| CCCCCCCCCCCC(C)=O | 4.62% |
| COC(=O)C(c1ccccc1Cl)N1CCc2sccc2C1 (stereo not given) | 6.1% [at 42.5 µM] |
